{"source": "PubChem BioAssay (Tox21)", "key": {"[1]": {"assay": "cAMP Responsive Elements (CRE) small molecule antagonists, cell-based qHTS assay: qHTS cell viability counter screen (AID 2060913); also: nearly all actives have a fitted effect of over 40% in size", "how_it_was_run": "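Viability of NKH477-stimulated (0.25 uM final) CRE-bla HEK293T cells is measured by CellTiter-Glo luminescence following 3 hrs compound exposure at 37 C.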"}, "[2]": {"assay": "cAMP Responsive Elements (CRE) small molecule agonists, cell-based qHTS assay: qHTS cell viability counter screen (AID 2060914); also: nearly all actives have a fitted effect of over 50% in size", "how_it_was_run": "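CRE-bla HEK293T cells in 10% dialyzed FBS medium were exposed to compounds for 3 h at 37C after 18 h plating. CellTiter-Glo was then added in the same wells, and luminescence was read after 30 min at room temperature.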"}}, "note": "Inconclusive results are not listed. A call without a number means that no potency is given here. Values without a mark were called inactive. The source made the active and inactive calls. Calls follow the shape of the dose curve; as a rule, active = well fitted cell-killing curve with a large enough effect in the repeat runs; inconclusive = weak or mixed curves, or effect the other way; inactive = flat fitted curve, though single readings scatter. Potency is read from the fitted curve at half-maximal effect."}
{"smiles": "Brc1c(Br)c(Br)c(Oc2c(Br)c(Br)c(Br)c(Br)c2Br)c(Br)c1Br", "values": [{"measurement": "viability change, negative = cytotoxic", "setting": "[1]", "result": "-10% [at 18.9 µM]"}, {"measurement": "activity change, negative = cytotoxicity", "setting": "[2]", "result": "4.51% [at 18.9 µM]"}]}
{"smiles": "CNP(=O)(OC)Oc1ccc(C(C)(C)C)cc1Cl", "note": "(centres undefined)", "values": [{"measurement": "Potency", "setting": "[1]", "result": "inactive"}, {"measurement": "Potency", "setting": "[2]", "result": "inactive"}]}
{"smiles": "O=NN(CCO)CCO", "values": [{"measurement": "Potency", "setting": "[1]", "result": "inactive"}, {"measurement": "Potency", "setting": "[2]", "result": "inactive"}]}
{"smiles": "CCC1(CCC(C)C)C(=O)NC(=O)NC1=O", "values": [{"measurement": "Potency", "setting": "[1]", "result": "inactive"}, {"measurement": "Potency", "setting": "[2]", "result": "inactive"}]}
{"smiles": "N#CC(O)c1ccccc1", "note": "(centres undefined)", "values": [{"measurement": "Potency", "setting": "[1]", "result": "inactive"}, {"measurement": "Potency", "setting": "[2]", "result": "inactive"}]}
{"smiles": "CC1=C2[C@H]3OC(=O)[C@@H](C)[C@@H]3CC[C@@]2(C)C=CC1=O", "values": [{"measurement": "Potency", "setting": "[1]", "result": "inactive"}, {"measurement": "Potency", "setting": "[2]", "result": "inactive"}]}
{"smiles": "NC(=O)OCCCc1ccccc1", "values": [{"measurement": "Potency", "setting": "[1]", "result": "inactive"}, {"measurement": "Potency", "setting": "[2]", "result": "inactive"}]}
{"smiles": "O=C1C(I)=CC(=C(c2cc(I)c(O)c(I)c2)c2ccccc2C(=O)O)C=C1I", "values": [{"measurement": "Potency", "setting": "[1]", "result": "inactive"}, {"measurement": "Potency", "setting": "[2]", "result": "inactive"}]}
{"smiles": "c1ccc(NNc2ccccc2)cc1", "values": [{"measurement": "Potency", "setting": "[1]", "result": "inactive"}, {"measurement": "Potency", "setting": "[2]", "result": "inactive"}]}
{"smiles": "C[N+](C)=CCl", "values": [{"measurement": "Potency", "setting": "[1]", "result": "inactive"}, {"measurement": "Potency", "setting": "[2]", "result": "inactive"}]}
{"smiles": "Cc1ccc([N+](=O)[O-])[c]2c1[O][Hg]2", "values": [{"measurement": "Potency", "setting": "[1]", "result": "11.9 µM (active)"}, {"measurement": "Potency", "setting": "[2]", "result": "18.8 µM (active)"}]}
{"smiles": "CCOC(=O)c1cncn1C(C)c1ccccc1", "note": "(centres undefined)", "values": [{"measurement": "Potency", "setting": "[1]", "result": "inactive"}, {"measurement": "Potency", "setting": "[2]", "result": "inactive"}]}
{"smiles": "O=[N+]([O-])c1ccc(Cl)cc1", "values": [{"measurement": "Potency", "setting": "[1]", "result": "inactive"}, {"measurement": "Potency", "setting": "[2]", "result": "inactive"}]}
{"smiles": "[Cl-].[Cl-].[Sn+2]", "values": [{"measurement": "Potency", "setting": "[1]", "result": "inactive"}, {"measurement": "Potency", "setting": "[2]", "result": "inactive"}]}
{"smiles": "COP(=S)(OC)Oc1ccc([N+](=O)[O-])cc1", "values": [{"measurement": "Potency", "setting": "[1]", "result": "inactive"}, {"measurement": "Potency", "setting": "[2]", "result": "inactive"}]}
{"smiles": "C[N+]1(C)CCCCC1", "values": [{"measurement": "Potency", "setting": "[1]", "result": "inactive"}, {"measurement": "Potency", "setting": "[2]", "result": "inactive"}]}
{"smiles": "CC(C)(C)NCC(O)c1cc(Cl)c(N)c(Cl)c1", "note": "(centres undefined)", "values": [{"measurement": "Potency", "setting": "[1]", "result": "inactive"}, {"measurement": "Potency", "setting": "[2]", "result": "inactive"}]}
{"smiles": "NP(N)(=O)NC(=O)c1ccc(F)cc1", "values": [{"measurement": "Potency", "setting": "[1]", "result": "inactive"}, {"measurement": "Potency", "setting": "[2]", "result": "inactive"}]}
{"smiles": "CCCC[P+](CC)(CCCC)CCCC", "note": "(tested in a mixture with another compound)", "values": [{"measurement": "Potency", "setting": "[1]", "result": "inactive"}, {"measurement": "Potency", "setting": "[2]", "result": "inactive"}]}
{"smiles": "CC[C@H]1C[C@@H]2C[C@H]3c4[nH]c5ccc(OC)cc5c4CCN(C2)[C@@H]13", "values": [{"measurement": "Potency", "setting": "[1]", "result": "inactive"}, {"measurement": "Potency", "setting": "[2]", "result": "inactive"}]}
{"smiles": "[Cl-].[Cl-].[Cl-].[Fe+3]", "values": [{"measurement": "Potency", "setting": "[1]", "result": "inactive"}, {"measurement": "Potency", "setting": "[2]", "result": "inactive"}]}
{"smiles": "Cc1ccccc1[N+](=O)[O-]", "values": [{"measurement": "Potency", "setting": "[1]", "result": "inactive"}, {"measurement": "Potency", "setting": "[2]", "result": "inactive"}]}
{"smiles": "CC(C)(C)c1ccc(CCOc2ncnc3ccccc23)cc1", "values": [{"measurement": "Potency", "setting": "[1]", "result": "inactive"}, {"measurement": "Potency", "setting": "[2]", "result": "inactive"}]}
{"smiles": "c1cc[n+]2c(c1)-c1cccc[n+]1CC2", "values": [{"measurement": "Potency", "setting": "[1]", "result": "inactive"}, {"measurement": "Potency", "setting": "[2]", "result": "inactive"}]}
{"smiles": "COP(=S)(OC)Oc1cc(Cl)c(Cl)cc1Cl", "values": [{"measurement": "Potency", "setting": "[1]", "result": "inactive"}, {"measurement": "Potency", "setting": "[2]", "result": "inactive"}]}
{"smiles": "CCC(=O)C(CC(C)N(C)C)(c1ccccc1)c1ccccc1", "note": "(centres undefined)", "values": [{"measurement": "Potency", "setting": "[1]", "result": "inactive"}, {"measurement": "Potency", "setting": "[2]", "result": "inactive"}]}
{"smiles": "CC1(C)Cc2cccc(O)c2O1", "values": [{"measurement": "Potency", "setting": "[1]", "result": "inactive"}, {"measurement": "Potency", "setting": "[2]", "result": "inactive"}]}
{"smiles": "CC[N+]1(CC)CCC(OC(=O)C(O)(c2ccccc2)c2ccccc2)C1", "note": "(centres undefined)", "values": [{"measurement": "Potency", "setting": "[1]", "result": "inactive"}, {"measurement": "Potency", "setting": "[2]", "result": "inactive"}]}
{"smiles": "CCBr", "values": [{"measurement": "Potency", "setting": "[1]", "result": "inactive"}, {"measurement": "Potency", "setting": "[2]", "result": "inactive"}]}
{"smiles": "C=CC(=O)N(C)C", "values": [{"measurement": "Potency", "setting": "[1]", "result": "inactive"}, {"measurement": "Potency", "setting": "[2]", "result": "inactive"}]}
{"smiles": "CCCCN(CCCC)C(=S)[S-].CCCCN(CCCC)C(=S)[S-].[Ni+2]", "values": [{"measurement": "Potency", "setting": "[1]", "result": "inactive"}, {"measurement": "Potency", "setting": "[2]", "result": "inactive"}]}
{"smiles": "O=C(CBr)c1ccc(O)cc1", "values": [{"measurement": "Potency", "setting": "[1]", "result": "inactive"}, {"measurement": "Potency", "setting": "[2]", "result": "inactive"}]}
{"smiles": "Cc1ccccc1OP(=O)(Oc1ccccc1C)Oc1ccccc1C", "values": [{"measurement": "Potency", "setting": "[1]", "result": "inactive"}, {"measurement": "Potency", "setting": "[2]", "result": "inactive"}]}
{"smiles": "CN1CCC(N(Cc2ccccc2)c2ccccc2)CC1", "values": [{"measurement": "Potency", "setting": "[1]", "result": "inactive"}, {"measurement": "Potency", "setting": "[2]", "result": "inactive"}]}
{"smiles": "O=NN1CCCCCC1", "values": [{"measurement": "Potency", "setting": "[1]", "result": "inactive"}, {"measurement": "Potency", "setting": "[2]", "result": "inactive"}]}
{"smiles": "Nc1cc(Cl)ccc1Cl", "values": [{"measurement": "Potency", "setting": "[1]", "result": "inactive"}, {"measurement": "Potency", "setting": "[2]", "result": "inactive"}]}
{"smiles": "C#CCO", "values": [{"measurement": "Potency", "setting": "[1]", "result": "inactive"}, {"measurement": "Potency", "setting": "[2]", "result": "inactive"}]}
{"smiles": "CCCN(CCOc1c(Cl)cc(Cl)cc1Cl)C(=O)n1ccnc1", "values": [{"measurement": "Potency", "setting": "[1]", "result": "inactive"}, {"measurement": "Potency", "setting": "[2]", "result": "inactive"}]}
{"smiles": "O=C(NCc1cccnc1)Nc1ccc([N+](=O)[O-])cc1", "values": [{"measurement": "Potency", "setting": "[1]", "result": "inactive"}, {"measurement": "Potency", "setting": "[2]", "result": "inactive"}]}
{"smiles": "CN(C)C1CSSSC1", "values": [{"measurement": "Potency", "setting": "[1]", "result": "inactive"}, {"measurement": "Potency", "setting": "[2]", "result": "inactive"}]}
{"smiles": "CC(C)(Cl)[N+](=O)[O-]", "values": [{"measurement": "Potency", "setting": "[1]", "result": "inactive"}, {"measurement": "Potency", "setting": "[2]", "result": "inactive"}]}
{"smiles": "O=P(Cl)(Cl)Cl", "values": [{"measurement": "Potency", "setting": "[1]", "result": "inactive"}, {"measurement": "Potency", "setting": "[2]", "result": "inactive"}]}
